# FLuc inh = qHTS Assay for Inhibitors of Firefly Luciferase. Luciferin 4-monooxygenase (Photinus pyralis), P08659. purified firefly luciferase, luminescence, 8 min. Potency, µM (titrated, usually from 57.1 µM), actives largely listed as inhibitors. 72,000 compounds, 2.2% hits. AID 411, 2009; active = well fitted inhibition curve with a large enough effect; inconclusive = small, poorly fitted or top-dose-only effect; also: nearly all actives have a fitted effect of over 40% in size
# Target sequence (P08659 whole entry, looked up): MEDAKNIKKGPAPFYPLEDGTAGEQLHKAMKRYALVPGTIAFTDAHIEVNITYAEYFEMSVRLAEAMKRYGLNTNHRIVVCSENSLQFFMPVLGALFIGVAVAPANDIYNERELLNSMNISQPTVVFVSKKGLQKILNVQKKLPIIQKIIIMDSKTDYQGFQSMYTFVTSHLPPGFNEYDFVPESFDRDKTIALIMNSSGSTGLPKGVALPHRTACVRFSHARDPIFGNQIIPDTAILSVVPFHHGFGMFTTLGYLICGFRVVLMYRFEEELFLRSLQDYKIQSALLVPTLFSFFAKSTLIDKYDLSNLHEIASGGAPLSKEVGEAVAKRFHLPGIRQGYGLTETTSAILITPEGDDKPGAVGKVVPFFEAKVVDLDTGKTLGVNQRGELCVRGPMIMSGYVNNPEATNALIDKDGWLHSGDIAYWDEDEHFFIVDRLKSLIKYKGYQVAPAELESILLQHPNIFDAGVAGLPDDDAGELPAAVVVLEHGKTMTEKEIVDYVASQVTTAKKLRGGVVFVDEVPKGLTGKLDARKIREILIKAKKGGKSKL
#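 Luminescence read-out after 8 min at room temperature; enzyme reaction used luciferin plus 10 uM ATP (linear range) in imidazole buffer pH 7.2 with KCl, MgCl2, Tween 20 and BSA. Each sample was run as a titration.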
# Bst PK mod = Pyruvate Kinase; purified pyruvate kinase, luminescence ATP production; ribose 5-phosphate activator present at AC10; Potency, µM; 51,000 compounds, 1.2% hits; AID 361, 2006; in the data active = potency below about 11 µM; inconclusive = mostly about 12 µM to 25 µM;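 the screen sought inhibitors and activators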
# GBA mod = Glucocerebrosidase; purified enzyme, resorufin glucoside fluorescence (screen aimed at inhibitors), 20 min; Potency, µM; 48,000 compounds, 1.1% hits; Lysosomal acid glucosylceramidase (Homo sapiens), P04062; in the data active = potency below about 15 µM; inconclusive = mostly about 16 µM to 33 µM;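 also: the screen sought inhibitors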
#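 Normal human glucocerebrosidase (0.2 nM final) was assayed with resorufin β-D-glucopyranoside (30 uM final) in 50mM citric acid/KH2PO4, 10mM sodium taurocholate, 0.01% tween-20, pH 5.9. Compounds were titrated; fluorescence (Ex 548, Em 600) read after 20 min at RT.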
# A number is an active result; – = inactive; ? = inconclusive; · = not tested or not shown; [ ] = another dose, or the depositor's remark. Sampled rows, rich in hits. Any-hit rate of the full collection: about 3.2%.
SMILES,FLuc inh,Bst PK mod,GBA mod
CCn1c(C)csc1=NC(=O)c1ccccc1,–,–,–
O=C1NC(c2ccccc2)C(C(=O)c2cccs2)C(O)(C(F)(F)F)N1 (stereo not given),–,–,–
Cc1occc1C(=O)Nc1ccc2ccccc2c1,20µM,·,·
Cc1cc(N)c2cc(NC(=O)Nc3ccc4nc(C)cc(N)c4c3)ccc2n1,–[11.4 µM],·,·
CCn1c(C)nc2cc(C(=O)OC(C(F)(F)C(F)F)C(F)(F)C(F)F)ccc21,20µM,·,?
O=C1OCCC1Sc1nnc(-c2ccco2)o1 (stereo not given),–,–,–
C[C@@H](CS(=O)(=O)Cc1ccccc1)C(N)=O,–[11.4 µM],·,·
Cc1cc2ccc(OC(=O)c3ccc(N=C(N)N)cc3)cc2oc1=O,–[11.4 µM],·,·
Cc1ccc(-c2nnn(CC(=O)N3CCN(c4nc5ccccc5s4)CC3)n2)cc1,–,–,–
NC(=O)c1cc2ccc(O)cc2oc1=Nc1ccccc1,?,?,–
COc1ccc(-c2cc(C(=O)N3CCN(c4ccccn4)CC3)c3ccccc3n2)cc1,1.3µM,2.2,–
CSc1nc2nc(-c3ccccc3)cc(C(F)(F)F)n2n1,–,–,10.8
O=C1C2=C(Nc3cc([N+](=O)[O-])ccc3N2)O[C@@H]1c1c[nH]c2ccc(COc3ccccc3)cc12,–[11.4 µM],·,·
Cc1ccc(C(C)C)c(OCC(=O)Nc2ccc(Cl)cn2)c1,–,–,–
Cc1ccc(C(=O)Nc2cccc(C(=O)O)c2)cc1S(=O)(=O)N1CCCCC1,12.6µM,·,·
Cc1cc(C(=O)CN2C(=O)CCC2=O)c(C)n1Cc1ccccc1,–,–,–
Cc1nc2nc(-c3ccccc3)cc(=O)n2[nH]1,25µM,·,–
Cc1ccc(N2CC(C(=O)NC3=NCCS3)CC2=O)cc1 (stereo not given),–,–,–
Cc1ccc(-c2cc3nc(C)cc(NCc4ccco4)n3n2)cc1,7.9µM,6.5,–
COc1ccccc1-c1ccc(Nc2cccc(C(C)=O)c2)nn1,20µM,–,–
O=C(c1ccc2c3c(cccc13)C(=O)N(O)C2=O)N1CCCCC1,–,–,·
CCC(=O)Nc1ccc(NC(=O)c2cc3ccccc3o2)cc1,–,·,·
OCC#CCSc1nnc(-c2ccncc2)o1,–,–,–
COCC(=O)N1CCC2(CCCN(Cc3cc(C(F)(F)F)cc(C(F)(F)F)c3)C2)CC1,–[11.4 µM],·,·
COc1ccc(NC(=O)C2CCCCN2S(=O)(=O)c2ccc(F)cc2)c(OC)c1 (stereo not given),–,–,–
SMILES,FLuc inh,Bst PK mod,GBA mod
O=C(/C=C\Nc1ccccn1)c1ccc(Cl)cc1,1.3µM,·,·
CCOc1ccc(NC(=O)c2nccnc2CO)cc1,15.8µM,?,–
FC(F)(F)c1cc(CN2CC3(CCNCC3)C2)cc(C(F)(F)F)c1,–[11.4 µM],·,·
CCn1c(C)csc1=NC(=O)c1ccccc1O,12.6µM,–,–
CCOC(=O)Cc1cc(=O)n(-c2nc3ccccc3s2)[nH]1,–,–,–
O=C(O)c1cccc(COCC(F)(F)C(F)F)c1,–,–,–
COc1cc2c(cc1OC)CN(C(=O)CC1CC3CCC1C3)CC2 (stereo not given),13µM,–,–
CC(C)C(C)(C#N)NC(=O)CSc1nc2scc(-c3ccco3)c2c(=O)n1-c1ccccc1 (stereo not given),–,–,15
CCCNC(=O)c1cc(-c2ccc(OC)cc2)on1,7.94µM,–,–
O=C(CC(Nc1ccccc1)C(=O)O)c1ccccc1 (stereo not given),13µM,10,–
CCNc1nc(CC)nc2c1oc1ccccc12,–,4.99,–
Cc1nc(NCc2ccc3c(c2)OCO3)c2oc3ccccc3c2n1,–,–,–
O=C(O)Cn1nc(-c2ccccc2)c2ccccc21,–,·,·
Oc1c(/C=N/c2ncn[nH]2)ccc2ccccc12,–,·,·
COc1ccc(Oc2ncc3nc(-c4ccc(OC)cc4)c(=O)n(C)c3n2)cc1,–[11.4 µM],·,·
C[C@H]1[C@H](C)CC[C@@]2(C(=O)O)CC[C@]3(C)C(=CC[C@@H]4[C@@]5(C)CC[C@H](O)C(C)(C)[C@@H]5CC[C@@]43C)[C@@H]12,–[11.4 µM],·,·
CN(C)c1ccc(-c2nccc(NCCN3CCOCC3)n2)cc1,–[2.29 µM],·,·
COc1ccccc1-c1cc(NCc2ccccc2)ncn1,–[2.29 µM],·,·
CC(C)=NOCc1cccc(-c2cc(-c3ccccc3)no2)c1,–[11.4 µM],·,·
c1ccc(-c2ccc(-c3ccc(C4=NCCN4)cc3)o2)cc1,–[11.4 µM],·,·
COc1ccc(O[C@H]2C=C[C@@H](c3ccccc3)O[C@H]2CO/N=C(/C)CCC(=O)OC[C@@H]2O[C@H](c3ccccc3)C=C[C@@H]2Oc2ccc(OC)cc2)cc1,–[11.4 µM],·,·
O=C(/C=C\c1ccc(O)c(O)c1)OCCc1ccccc1,–,·,·
COc1ccc(C(=O)Nc2cc(OC)ccc2OC)cc1,20µM,·,–
COc1cccc2sc(NC(=O)c3ccc(S(=O)(=O)N4CCOCC4)cc3)nc12,–,–,–
O=C(Nc1ccccc1)N(CCCN1CCOCC1)Cc1ccccc1F,–,–,·
SMILES,FLuc inh,Bst PK mod,GBA mod
COc1cc(-c2cc(C(=O)N3CCN(c4ccccn4)CC3)c3ccccc3n2)cc(OC)c1OC,–,–,15
CCOC(=O)c1ccc2c(c1)nc(COc1ccccc1C#N)n2CC,–,–,–
CCOC(=O)N1CCN(c2cc(NCCC(=O)O)c3c4c(onc24)-c2ccccc2C3=O)CC1,?,–,–
O=C(c1cn(-c2ccccc2)nc1-c1cccs1)N1CCN(c2ccccn2)CC1,25µM,–,·
O=C(CCCCCn1c(=S)[nH]c2cc3c(cc2c1=O)OCO3)N1CCN(C2CCCCC2)CC1,–,–,0.896
CCn1c(=N)n(CC(O)COc2cccc(C)c2)c2ccccc21 (stereo not given),–,–,?
O=C1[C@H]2CCn3c(=O)n(-c4ccccc4)c(=O)n3[C@H]2[C@H](O)[C@H]2O[C@@H]12,–[11.4 µM],·,·
O=C(O)c1ccc(COc2ccc(CO)cc2Cl)cc1,–,–,–
COC(=O)N1CCC2(CC1)CN(C(=O)Nc1ccc(OC)cc1)C2,–[11.4 µM],·,·
COc1ccccc1CCn1c(=O)c(-c2ccc(F)c(F)c2)nc2cncnc21,–[11.4 µM],·,·
CCOc1ccc(C(=O)Nc2ccc(Cl)cn2)cc1Cl,25µM,·,–
Nc1nc(Nc2cccc(F)c2)nc2ccccc12,10µM,9.4,13
COc1ccc(N2CCN(Cc3cc(=O)oc4cc(-c5ccccc5)c(O)cc34)CC2)cc1,–,–,–
COc1ccc(-c2ccc(-c3nnc(-c4cc(OC)ccc4OC)o3)cc2)cc1,–,–,–
COc1ccc(OC)c(NC(=O)c2cc(S(=O)(=O)NCc3ccco3)ccc2F)c1,–,–,5.3
CC(=O)S[C@@H]1CC2=CC(=O)CC[C@@]2(C)[C@H]2CC[C@]3(C)[C@H](CC[C@@]34CCC(=O)O4)[C@H]12,–,·,·
O=C(Nc1ccc2nc(-c3ccc(Br)o3)[nH]c2c1)c1ccco1,10µM,10,·
COc1ccc2c(c1)CCC1C2CC[C@]2(C)[C@H](NCCCCCCN3C(=O)C=CC3=O)CC[C@@H]12 (stereo not given in full),–,·,·
FC(F)(F)c1ccccc1-c1ccc2ncnc(NC3CCNCC3)c2c1,–[2.29 µM],·,·
O=C(O)c1cccc(COc2ccc(CO)cc2Cl)c1,1µM,0.954,–
COc1ccc2nc(N3CCCC3)c(C#N)cc2c1,–,–,–
CCOc1ccc(NC(N)=O)cc1,–,–,–
CCOc1ccc(OCc2cccc(C(=O)O)c2)cc1,0.794µM,0.761,–
COc1cc(O)c(C(=O)/C=C\c2ccc3c(c2)OCO3)c(OC)c1,–[11.4 µM],·,·
COc1ccc(C(=O)/C=C/Nc2cc(C)on2)cc1,3.16µM,·,·
COc1ccc2c(c1)S/C(=C\C(=O)c1ccncc1)N2C,5µM,·,·

# Compound activity (PubChem BioAssay)
